In the library only some 5.3% were active in any assay of this set; here they are far more common.
Tau fluor cs: counter-screen for tau fibril formation inhibitors; tau K18 P301L Alexa594 fluorescence, heparin fibrillization; Potency, µM (highest dose often 57.7 µM), inactives show top-dose activity change, negative = decrease; hit rate 0.93% among 280,000; note: potency is the fitted concentration of half-maximal effect; nearly all actives have a fitted effect of over 55% in size
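Human K18 P301L tau (15 uM unlabeled plus 0.24 uM Alexa 594-labeled, final) in 100 mM sodium acetate pH 7 was mixed with compound and 20 uM heparin and incubated 6 hr at 37 C.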
JMJD2E inh: inhibitors of human JMJD2E histone demethylase; B2RXH2; JMJD2E catalytic domain, FDH-coupled NADH fluorescence (FDH is formaldehyde dehydrogenase); Potency, µM (top dose mostly 57.1 µM), inactives show at the top dose activity change, negative = inhibition, usual class: inhibitors; hit rate 1.6% among 230,000; active = well fitted inhibition curve with a large enough effect, not every such curve was filed as active; inconclusive = small, poorly fitted or top-dose-only effect, or another doubt; inactive = no such curve, though single readings can be large or run the other way;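 note: potency is the fitted concentration of half-maximal effect; 0% = wells with enzyme and -100% = buffer wells without enzyme; nearly all actives have a fitted effect of over 50% in size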
Target sequence (B2RXH2 1-337 limits assumed): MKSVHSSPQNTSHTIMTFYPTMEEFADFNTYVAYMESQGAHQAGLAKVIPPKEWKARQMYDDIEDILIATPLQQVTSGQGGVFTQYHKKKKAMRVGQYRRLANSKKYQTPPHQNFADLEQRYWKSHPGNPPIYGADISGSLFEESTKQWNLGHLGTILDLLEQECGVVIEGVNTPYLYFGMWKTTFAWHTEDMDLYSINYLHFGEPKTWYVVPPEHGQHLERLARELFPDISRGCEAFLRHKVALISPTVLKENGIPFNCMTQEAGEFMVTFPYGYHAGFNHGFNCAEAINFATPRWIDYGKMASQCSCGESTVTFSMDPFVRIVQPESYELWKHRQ
Coupling enz: counter-screen for Giardia aldolase inhibitors: coupling enzyme system; coupling enzyme system counterscreen, AmpLite Red fluorescence; activity change, negative = inhibition, % at 58.2 µM, hits read low; hit rate 0.67% among 290,000; in the data active = activity change below about -30%
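Compounds tested against the coupling enzymes alone at 57.5 uM final; readout was AmpLite Red fluorescence (525/598 nm) after 20 min at RT.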
Tau FP inhib: inhibitors of human tau fibril formation; P10636; Potency, µM (series often up to 57.7 µM), for inactives: at the highest dose activity, negative = inhibition, actives largely listed as inhibitors; AID 1468; hit rate 0.39% among 280,000; K18 P301L tau heparin fibrillization, Alexa594 FP, 6 h; note: potency is the fitted concentration of half-maximal effect; nearly all actives have a fitted effect of over 55% in size
Target sequence (P10636 561-689 P618L limits assumed): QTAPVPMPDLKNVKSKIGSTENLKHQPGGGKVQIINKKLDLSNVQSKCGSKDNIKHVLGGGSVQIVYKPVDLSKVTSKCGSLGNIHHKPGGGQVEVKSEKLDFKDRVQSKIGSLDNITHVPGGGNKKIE
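Human tau K18 […] P301L fragment, 15 uM unlabeled plus 0.24 uM Alexa 594-labeled tau (final), with compound and 20 uM heparin in 100 mM sodium acetate pH 7; 6 hr at 37 C, then Alexa 594 FP read.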
Sfp inh: Sfp phosphopantetheinyl transferase inhibition; Q9F4F7; Biochemical Sfp PPTase activity, qHTS; Potency, µM, for inactives: largest response in the series, negative = inhibition, most hits filed as inhibitors; hit rate 3.5% among 310,000; AID 1490;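 note: the enzyme is Sfp with the accession as filed and its product quenches rhodamine fluorescence; potency is the fitted concentration of half-maximal effect; 0% = enzyme reaction without inhibitor and -100% = no enzyme wells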
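Fluorescence-quenching assay with 15 nM Sfp, 5 uM rhodamine-CoA and 12.5 uM BHQ-2-labelled ybbR peptide in pH 7.6 Hepes/MgCl2 buffer. Enzyme was pre-incubated with compound for 15 min at room temperature. Rate was taken from the 30-min fluorescence change (525/598 nm).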
Tau fibril ThT: inhibitors of human tau fibril formation, thioflavin T binding. P10636. recombinant tau K18 P301L (four-repeat tau fragment), heparin-induced fibrillization, ThT fluorescence. Potency, µM (top dose mostly 57.4 µM), for the others: top-dose activity, negative = inhibition, most hits filed as inhibitors. hit rate 2.1% among 270,000; note: potency is the fitted concentration of half-maximal effect; nearly all actives have a fitted effect of over 55% in size
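K18 P301L tau (15 uM + 0.24 uM Alexa 594-tagged), heparin 20 uM, NaOAc pH 7, 6 h 37 C; ThT 30 uM, 1 h RT, ex 450/em 510 nm.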
Starred values were filed as active, the others as inactive; [ ] = another dose, or the depositor's remark. Unless noted, calls come from the whole dose curve; as a rule, active = well fitted curve in the direction sought with a large enough effect; inconclusive = small, poorly fitted or top-dose-only effect, or another doubt; inactive = no such curve, though single readings can be large; an effect the other way counts as inactive or inconclusive. Unless noted, % is set by controls: 0 for no effect and ±100 for the full control effect.

`Cc1oc(/C=N/NC(=O)CC2(C)OCCO2)cc1Br` gave Tau fluor cs -9%, JMJD2E inh -1%, Coupling enz 2, Tau FP inhib -6%, Sfp inh 5% and Tau fibril ThT -11%.
For COc1ccc(-c2cc(-c3c(O)c(OC)c4occc4c3OC)[nH]n2)cc1OC the results were Tau fluor cs 14µM*[quencher], JMJD2E inh inconclusive, Coupling enz 0, Tau FP inhib 11%, Sfp inh -15% and Tau fibril ThT 11µM*.
`CCOc1ccc(NC(=O)N2CCOc3ccccc32)cc1` gave Tau fluor cs inconclusive, Tau FP inhib 10% and Tau fibril ThT -1%.
CCN(CCO)c1ccc(NC(=S)Nc2cccc(S(=O)(=O)N(C)C)c2)cc1 was read as Tau fluor cs inconclusive, JMJD2E inh inconclusive, Coupling enz -41*, Tau FP inhib inconclusive, Sfp inh 50µM* and Tau fibril ThT 14µM*.
Screening Nc1nc(N)c(N=Nc2ccc(S(N)(=O)=O)cc2)c(=O)[nH]1 returned Tau fluor cs -14%, JMJD2E inh 2%, Coupling enz 3, Tau FP inhib 0%, Sfp inh -10% and Tau fibril ThT 20µM*.
`O=C(N/N=C/c1ccccn1)c1ccccc1` gave Tau fluor cs -9%, JMJD2E inh -4%, Coupling enz 7, Tau FP inhib -1%, Sfp inh inconclusive and Tau fibril ThT -7%.
Screening COc1ccccc1NC(=S)NNC(=O)c1cc(C)n(C)n1 returned Tau fluor cs -3%, JMJD2E inh 18µM*, Coupling enz -6, Tau FP inhib -5%, Sfp inh 25% and Tau fibril ThT -10%.
Oc1ccccc1NCC(O)Cn1ccc2ccccc21 (stereo not given) was read as Tau fluor cs 20µM*[quencher], JMJD2E inh inconclusive, Coupling enz 2, Tau FP inhib 1%, Sfp inh -27% and Tau fibril ThT 14µM*.
Screening Fc1ccccc1NC(=S)NCc1ccccc1 returned Coupling enz -1 and Sfp inh 36%.
CC1=NN(c2ccccc2)C(=O)/C1=C\C=C1/N(C)c2ccccc2C1(C)C was read as Tau fluor cs inconclusive, JMJD2E inh -2%, Coupling enz -3, Tau FP inhib inconclusive, Sfp inh -18% and Tau fibril ThT 2.2µM*.
CCN(Cc1ccncc1)S(=O)(=O)c1ccc(C(C)=O)cc1 was read as Tau fluor cs 2%, JMJD2E inh -4%, Coupling enz -11, Tau FP inhib 15%, Sfp inh 79µM* and Tau fibril ThT -7%.
`O=c1[nH]nc(CNc2ccc(O)cc2)c2ccccc12` gave Tau fluor cs inconclusive, JMJD2E inh inconclusive, Coupling enz -49*, Tau FP inhib inconclusive, Sfp inh inconclusive and Tau fibril ThT 32µM*.
`COc1ccc(SCc2cc(=O)c3cc(Cl)ccc3[nH]2)cc1` gave Tau fluor cs -8%, Tau FP inhib -10% and Tau fibril ThT 1%.
c1ccc(C2c3[nH]c4ccccc4c3CCN2Cc2cccn2-c2ccccn2)nc1 (stereo not given) was read as Tau fluor cs inconclusive, JMJD2E inh inconclusive, Coupling enz -13, Tau FP inhib -1%, Sfp inh -6% and Tau fibril ThT inconclusive.
`N#C/C(C(=O)NCc1ccco1)=C1/SC(Cc2ccc(Cl)cc2)C(=O)N1c1ccccc1` (stereo not given) gave Tau fluor cs 4%, JMJD2E inh -2%, Coupling enz -7, Tau FP inhib 0%, Sfp inh 40µM* and Tau fibril ThT 5%.
For Cc1ccc2nc(N(CCCN(C)C)C(=O)COc3ccc(Cl)cc3)sc2c1 the results were Tau fluor cs -30%, JMJD2E inh 4%, Coupling enz 1, Tau FP inhib inconclusive, Sfp inh 89µM* and Tau fibril ThT -8%.
`C=CCn1c(SCC(=O)NCCCC)nc2scc(-c3ccco3)c2c1=O` gave Tau fluor cs -11%, JMJD2E inh -14%, Coupling enz 1, Tau FP inhib -12%, Sfp inh 20µM* and Tau fibril ThT inconclusive.
Screening CCCn1c(N)c(N(CCOC)C(=O)c2cc(-c3ccco3)nc3ccccc23)c(=O)[nH]c1=O returned Sfp inh 45µM*.
Screening Cc1cn2c(=O)cc(COC(=O)c3ccc(NC(=O)C(C)Oc4ccccc4)cc3)nc2s1 (stereo not given) returned Tau fluor cs -12%, Tau FP inhib 8% and Tau fibril ThT 6%.
For N=c1c(-c2nc3ccccc3[nH]2)cc(C(=O)c2ccco2)nn1-c1ccccc1 the results were Tau fluor cs inconclusive, JMJD2E inh -1%, Coupling enz -4, Tau FP inhib 10%, Sfp inh 0% and Tau fibril ThT 16µM*.
CC[C@H](C)[C@@H](NC(=O)O[C@@H]1C(=O)c2ccc(OC)cc2O[C@H]1c1cccc(C(F)(F)F)c1)C(=O)OC was read as Tau fluor cs -7%, JMJD2E inh 1%, Coupling enz -2, Tau FP inhib 1%, Sfp inh 2% and Tau fibril ThT -2%.
c1ccc(OCc2nc3ccccc3s2)cc1 was read as Tau fluor cs -6%, JMJD2E inh -2%, Coupling enz 0, Tau FP inhib 1%, Sfp inh 9% and Tau fibril ThT -15%.
For CN(C)CC[C@H](c1ccc(Br)cc1)c1ccccn1 the results were JMJD2E inh 5%[25.5 µM], Coupling enz 0 and Sfp inh 27%.
For CCc1nn(CC(=O)NC2CC2)c(=O)c2cc3c(OC)cccc3n12 the results were Tau fluor cs -4%, Tau FP inhib -4% and Tau fibril ThT -6%.
`CCCCCCC1(C)NC(=S)N(c2ccccc2)N1` (stereo not given) gave Tau fluor cs -7%, JMJD2E inh inconclusive, Coupling enz -1, Tau FP inhib -8%, Sfp inh inconclusive and Tau fibril ThT inconclusive.
For CCNC(=O)c1c(N)sc2c1CCCCC2 the results were Tau fluor cs -19%, JMJD2E inh inconclusive, Coupling enz -9, Tau FP inhib inconclusive, Sfp inh 35µM* and Tau fibril ThT 32µM*.
For COc1ccc(-n2[nH]c(C)cc2=O)cc1 the results were Tau fluor cs inconclusive, JMJD2E inh 6%, Coupling enz -32*, Tau FP inhib inconclusive, Sfp inh -10% and Tau fibril ThT inconclusive.
Screening CC(C)C[C@@H](N)C(=O)O returned Tau fluor cs 8%, Tau FP inhib 2%, Sfp inh -7% and Tau fibril ThT 7%.

Bioassay records: PubChem, National Center for Advancing Translational Sciences (NCATS)
